Data from PubChem BioAssay (NCATS).
“And” between values parts separate entries of the source, which are not always exact repeats. Identical values can stand only once. Records with an inconclusive call do not appear. The source made the active and inactive calls. Unless noted, the call rests on the fitted dose curve; in most records, active means well fitted curve in the direction sought with a large enough effect; inconclusive means small, poorly fitted or top-dose-only effect, or another doubt; inactive means no such curve, though single readings can be large; an effect the other way counts as inactive or inconclusive.

Experiments:
C33A = assay: Primary qHTS to identify gynecologic anti-cancer compounds using libraries of approved drugs and bioactive compounds (AID 1345084); conditions: Gynecologic cancer cell panel viability, ATPlite luminescence, 48 h; series mostly up to 57.5 µM; further: nearly all actives have a fitted effect of over 55% in size; further: potency means the concentration at half of the fitted maximal effect; on activity change, negative = cytotoxicity: on the % scale 0 is the no-effect control and ±100 the full control effect
Procedure, shortened: (§1)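 Five-concentration response, 48 h; readout is ATP-driven luciferase luminescence.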

CAOV3 = assay: as above; conditions: Gynecologic cancer cell panel viability, ATPlite luminescence, 48 h; series mostly up to 57.5 µM
Procedure, shortened: as §1

CASKI = assay: as above; conditions: Gynecologic cancer cell panel viability, ATPlite luminescence, 48 h; series mostly up to 57.5 µM
Procedure, shortened: as §1

Es-2 = assay: as above; conditions: Gynecologic cancer cell panel viability, ATPlite luminescence, 48 h; series mostly up to 57.5 µM
Procedure, shortened: as §1

HeLa = assay: as above; conditions: Gynecologic cancer cell panel viability, ATPlite luminescence, 48 h; series mostly up to 57.5 µM
Procedure, shortened: as §1

Hek293T = assay: as above; conditions: Gynecologic cancer cell panel viability, ATPlite luminescence, 48 h, control line for the selectivity index; series mostly up to 57.5 µM
Procedure, shortened: as §1

JEG-3 = assay: as above; conditions: Gynecologic cancer cell panel viability, ATPlite luminescence, 48 h; series mostly up to 57.5 µM
Procedure, shortened: as §1

OV90 = assay: as above; conditions: Gynecologic cancer cell panel viability, ATPlite luminescence, 48 h; series mostly up to 57.5 µM
Procedure, shortened: as §1

PA-1 = assay: as above; conditions: Gynecologic cancer cell panel viability, ATPlite luminescence, 48 h; series mostly up to 57.5 µM
Procedure, shortened: as §1

SKOV3 = assay: as above; conditions: Gynecologic cancer cell panel viability, ATPlite luminescence, 48 h; series mostly up to 57.5 µM
Procedure, shortened: as §1

Tov-21-G = assay: as above; conditions: Gynecologic cancer cell panel viability, ATPlite luminescence, 48 h; series mostly up to 57.5 µM
Procedure, shortened: as §1

Tov112D = assay: as above; conditions: Gynecologic cancer cell panel viability, ATPlite luminescence, 48 h; series mostly up to 57.5 µM
Procedure, shortened: as §1

[1] = Drug repurposing screens with cells derived from glioblastoma tumor samples (AID 1345199); conditions: GBM patient neurospheres viability, ATP luminescence, 48 h; further: nearly all actives have a fitted effect of over 40% in size; further: potency means the concentration at half of the fitted maximal effect; on activity, negative = cell killing: on the % scale 0 is the no-effect control and ±100 the full control effect
Procedure, shortened: (§2)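 Four patient lines of CD133+ GBM neurospheres were screened at several concentrations; hits were retested in those lines plus three slower-growing GBM lines, using 48-hour treatment and ATP-based viability.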

[2] = target: Nuclear receptor subfamily 1 group I member 2 (Rattus norvegicus) (UniProt Q9R1A7); assay: qHTS assay for small molecule activators of the rat pregnane X receptor (rPXR) signaling pathway (AID 651751; call rule not given here; further: 0% is about no effect); conditions: rPXR reporter cells, luciferase (One-Glo), 24 h
astro = assay: Drug repurposing screens with cells derived from glioblastoma tumor samples (AID 1345199); conditions: viability, ATP luminescence, 48 h; series mostly up to 45.9 µM; further: nearly all actives have a fitted effect of over 40% in size; further: potency means the concentration at half of the fitted maximal effect; on activity, negative = cell killing: on the % scale 0 is the no-effect control and ±100 the full control effect
Procedure, shortened: as §2

WaGa = assay: qHTS assay to identify novel small-molecules to repurpose for Merkel cell carcinoma treatment (AID 1296009); conditions: MCC and control cell lines, CellTiter-Glo viability, 72 h; series mostly up to 46 µM; further: nearly all actives have a fitted effect of over 60% in size; further: potency means the concentration at half of the fitted maximal effect; on activity change, negative = cytotoxicity: on the % scale 0 is the no-effect control and ±100 the full control effect
Procedure, shortened: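 Cells were treated for 72 hr at 37 degree celsius with compounds in 8- or 11-point dose response. Viability was read by CellTiter-Glo luminescence, normalized to no-cell (cytotoxicity) and DMSO controls.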

[3] = at 45.9 µM (top of the series), tumour line B
[4] = at 46.1 µM (top of the series), tumour line C
[5] = at 45.9 µM (top of the series), tumour line D
[6] = at 46 µM (top of the series), tumour line A
[7] = at 20 µM (top of the series), tumour line C
[8] = at 21.2 µM (top of the series), tumour line B

Chain of Nuclear receptor subfamily 1 group I member 2 (Rattus norvegicus) (Q9R1A7 whole entry, looked up): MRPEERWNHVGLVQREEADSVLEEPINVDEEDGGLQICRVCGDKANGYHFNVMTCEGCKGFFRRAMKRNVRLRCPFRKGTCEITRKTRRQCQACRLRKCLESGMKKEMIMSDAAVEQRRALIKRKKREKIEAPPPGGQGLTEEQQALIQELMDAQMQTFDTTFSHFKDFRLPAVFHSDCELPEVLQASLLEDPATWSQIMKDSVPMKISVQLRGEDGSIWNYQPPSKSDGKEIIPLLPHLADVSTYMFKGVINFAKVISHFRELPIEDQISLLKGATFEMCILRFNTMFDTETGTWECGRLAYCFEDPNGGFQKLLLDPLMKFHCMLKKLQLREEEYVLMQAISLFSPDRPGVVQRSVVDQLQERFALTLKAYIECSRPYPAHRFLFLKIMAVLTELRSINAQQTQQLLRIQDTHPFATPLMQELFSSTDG

CC/C(=C(/CC)c1ccc(O)cc1)c1ccc(O)cc1
inactive: Potency (C33A) | Potency (CAOV3) | Potency (CASKI) | Potency (Es-2) | Potency (HeLa) | Potency (Hek293T) | Potency (JEG-3) | Potency (OV90) | Potency (PA-1) | Potency (SKOV3) | Potency (Tov-21-G) | Potency (Tov112D) | activity, negative = cell killing [1, 3] -24.8% | activity, negative = cell killing [1, 4] -3.33% | max response [2] 1.62% and -5.34%
active: Potency ([1]; tumour line A) 14.1 µM

Nc1ccc(/C=C/c2ccc(N)cc2S(=O)(=O)O)c(S(=O)(=O)O)c1
inactive: activity change, negative = cytotoxicity (C33A) -2.85% [at 0.462 µM] | activity change, negative = cytotoxicity (CAOV3) -5.63% [at 0.462 µM] | activity change, negative = cytotoxicity (CASKI) -23.3% [at 0.462 µM] | activity change, negative = cytotoxicity (Es-2) 1.34% [at 0.462 µM] | activity change, negative = cytotoxicity (HeLa) 9.69% [at 0.462 µM] | activity change, negative = cytotoxicity (Hek293T) 4.03% [at 0.462 µM] | activity change, negative = cytotoxicity (JEG-3) -1.28% [at 0.462 µM] | activity change, negative = cytotoxicity (OV90) 2.33% [at 0.462 µM] | activity change, negative = cytotoxicity (PA-1) 4.94% [at 0.462 µM] | activity change, negative = cytotoxicity (SKOV3) -10.7% [at 0.462 µM] | activity change, negative = cytotoxicity (Tov-21-G) 0.128% [at 0.462 µM] | activity change, negative = cytotoxicity (Tov112D) 3.4% [at 0.462 µM] | activity, negative = cell killing [1, 3] -7.96% | activity, negative = cell killing [1, 5] -14.3% | activity, negative = cell killing [1, 6] -15.5% | activity, negative = cell killing [1, 4] -2.52% | Potency (astro)

CCN1CCN(c2cc3c(cc2F)c(=O)c(C(=O)O)cn3C2CC2)CC1
inactive: Potency (C33A) | Potency (CAOV3) | Potency (CASKI) | Potency (Es-2) | Potency (HeLa) | Potency (Hek293T) | Potency (JEG-3) | Potency (OV90) | Potency (PA-1) | Potency (SKOV3) | Potency (Tov-21-G) | Potency (Tov112D) | activity, negative = cell killing [1, 3] 9.67% | activity, negative = cell killing [1, 5] -1.9% | activity, negative = cell killing [1, 6] -9.98% | activity, negative = cell killing [1, 4] 17.2% | Potency (astro)

C#C[C@]1(O)CC[C@H]2[C@@H]3CCc4cc(OC5CCCC5)ccc4[C@H]3CC[C@@]21C
inactive: Potency (C33A) | Potency (CAOV3) | Potency (CASKI) | Potency (Es-2) | Potency (HeLa) | Potency (Hek293T) | Potency (JEG-3) | Potency (Tov-21-G) | Potency (Tov112D) | activity, negative = cell killing [1, 4] -25.1%
active: Potency (OV90) 20 µM | Potency ([1]; tumour line A) 4.47 µM | Potency ([1]; tumour line B) 10 µM | Potency (astro) 22.4 µM

COc1c(C)c2c(c(O)c1C/C=C(\C)CCC(=O)O)C(=O)OC2
inactive: Potency (CAOV3) | Potency (JEG-3) | activity, negative = cell killing [1, 7] -18.6%
active: Potency (WaGa) 0.531 µM | Potency (Es-2) 2.82 µM | Potency (PA-1) 0.282 µM | Potency (Tov-21-G) 1 µM

CCCCCCCCCCCCCCNCCO
inactive: Potency (WaGa) | Potency (CASKI) | Potency (Es-2) | Potency (HeLa) | Potency (Hek293T) | Potency (JEG-3) | Potency (OV90) | Potency (PA-1) | Potency (SKOV3) | Potency (Tov-21-G) | Potency (Tov112D)

Oc1ccc(Cl)c2cccnc12
inactive: Potency (C33A) | Potency (CAOV3) | Potency (CASKI) | Potency (Es-2) | Potency (HeLa) | Potency (Hek293T) | Potency (JEG-3) | Potency (OV90) | Potency (PA-1) | Potency (SKOV3) | Potency (Tov-21-G) | Potency (Tov112D) | activity, negative = cell killing [1, 4] -0.921% | Potency (astro)

O=C(OCCOCCO)c1ccccc1Nc1cccc(C(F)(F)F)c1
inactive: Potency (C33A) | Potency (CAOV3) | Potency (CASKI) | Potency (Es-2) | Potency (HeLa) | Potency (Hek293T) | Potency (JEG-3) | Potency (OV90) | Potency (PA-1) | Potency (SKOV3) | Potency (Tov-21-G) | Potency (Tov112D) | activity, negative = cell killing [1, 7] -19.4% | activity, negative = cell killing [1, 8] 0.602% | activity, negative = cell killing ([1]; at 21.2 µM (top of the series), tumour line D) -4.96%

C[C@]12CC[C@@H]3c4ccc(O)cc4CC[C@H]3[C@@H]1C[C@@H](O)[C@@H]2O
inactive: Potency (C33A) | Potency (CAOV3) | Potency (CASKI) | Potency (Es-2) | Potency (Hek293T) | Potency (JEG-3) | Potency (OV90) | Potency (SKOV3) | Potency (Tov-21-G) | Potency (Tov112D) | activity, negative = cell killing [1, 3] -9.53% | activity, negative = cell killing [1, 5] -17.2% | activity, negative = cell killing [1, 4] 22.1%
active: Potency (HeLa) 31.6 µM

CCOC(=O)/C=C(C)/C=C/C=C(C)/C=C/c1c(C)cc(OC)c(C)c1C
inactive: Potency (C33A) | Potency (CAOV3) | Potency (CASKI) | Potency (Es-2) | Potency (HeLa) | Potency (Hek293T) | Potency (JEG-3) | Potency (OV90) | Potency (PA-1) | Potency (SKOV3) | Potency (Tov-21-G) | Potency (Tov112D)

C/C=C/c1ccc(OC)cc1
inactive: Potency (C33A) | Potency (CAOV3) | Potency (CASKI) | Potency (Es-2) | Potency (HeLa) | Potency (Hek293T) | Potency (JEG-3) | Potency (OV90) | Potency (PA-1) | Potency (SKOV3) | Potency (Tov-21-G) | Potency (Tov112D) | activity, negative = cell killing [1, 3] -1.8% | activity, negative = cell killing [1, 5] 3.04% | activity, negative = cell killing [1, 6] -17.3% | activity, negative = cell killing [1, 4] 0.347% | Potency (astro)

COC(=O)C1=C(C)NC(C)=C(C(=O)O[C@@H]2CCCN(Cc3ccccc3)C2)[C@@H]1c1cccc([N+](=O)[O-])c1
inactive: Potency (C33A) | Potency (CAOV3) | Potency (CASKI) | Potency (Es-2) | Potency (HeLa) | Potency (Hek293T) | Potency (JEG-3) | Potency (OV90) | Potency (PA-1) | Potency (SKOV3) | Potency (Tov-21-G) | Potency (Tov112D)
active: Potency (WaGa) 26.6 µM

COc1cc(N)c(Cl)cc1C(=O)NC1CCN(CCCOc2ccc(F)cc2)CC1OC (stereo not drawn)
active: Potency (OV90) 25.1 µM | Potency ([1]; tumour line A) 5.62 µM
inactive: Potency (WaGa) | Potency (C33A) | Potency (CAOV3) | Potency (CASKI) | Potency (Es-2) | Potency (HeLa) | Potency (Hek293T) | Potency (JEG-3) | Potency (PA-1) | Potency (SKOV3) | Potency (Tov-21-G) | Potency (Tov112D) | activity, negative = cell killing [1, 7] -1.31% | activity, negative = cell killing [1, 8] -11.4%
